These results are taken from PubChem BioAssay (Tox21).

For experiment [1], the target named is Acetylcholinesterase (Homo sapiens) (UniProt P22303). Put plainly: Acetylcholinesterase (AChE) small molecule antagonists: colormetric cell-based qHTS assay (AID 1347395). Note: nearly all actives have a fitted effect of over 30% in size. Note: potency is the fitted concentration of half-maximal effect. The method in brief: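 Homogeneous whole-cell format. SH-SY5Y cells seeded overnight, dosed with compound (30 min, 37 C, 5% CO2), then given DTNB/acetylthiocholine cocktail for 90 min at 37 C; colorimetric signal.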
Acetylcholinesterase (Homo sapiens), sequence (P22303 whole entry, looked up): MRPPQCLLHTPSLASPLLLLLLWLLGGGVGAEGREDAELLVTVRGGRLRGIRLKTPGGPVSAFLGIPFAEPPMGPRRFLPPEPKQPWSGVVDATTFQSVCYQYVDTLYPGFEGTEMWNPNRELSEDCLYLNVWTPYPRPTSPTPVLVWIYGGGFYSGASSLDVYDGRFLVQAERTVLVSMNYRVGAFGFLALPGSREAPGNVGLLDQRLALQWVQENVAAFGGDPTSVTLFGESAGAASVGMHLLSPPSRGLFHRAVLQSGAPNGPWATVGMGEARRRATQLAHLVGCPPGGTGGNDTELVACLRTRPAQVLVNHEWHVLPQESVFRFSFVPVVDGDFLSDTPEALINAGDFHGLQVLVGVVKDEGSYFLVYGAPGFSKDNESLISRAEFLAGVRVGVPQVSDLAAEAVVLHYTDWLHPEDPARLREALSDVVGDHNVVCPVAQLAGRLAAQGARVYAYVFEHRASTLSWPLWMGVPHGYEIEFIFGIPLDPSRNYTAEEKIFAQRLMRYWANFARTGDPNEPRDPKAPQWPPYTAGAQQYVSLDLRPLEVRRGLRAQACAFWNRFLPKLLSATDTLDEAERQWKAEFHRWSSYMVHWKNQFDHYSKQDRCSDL

For experiment [2] the target is unchanged. The experiment in a line: Acetylcholinesterase (AChE) small molecule antagonists: enzyme-based qHTS assay (AID 1347397). Note: nearly all actives have a fitted effect of over 55% in size. Note: potency is the fitted concentration of half-maximal effect. Conditions: Potency: AChE enzyme activity inhibition; outcome: AChE enzyme activity inhibition. The gist of the method: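 Absorbance-based detection of thiocholine with DTNB served as the read-out. Recombinant human AChE was exposed to compound for 30 min at RT before a 10 min RT incubation with acetylthiocholine.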
(Quantitative high-throughput screening tests each substance at several concentrations.)

The target is the same in experiment [3]. Put plainly: Acetylcholinesterase (AChE) small molecule antagonists: fluorescence cell-based qHTS assay (AID 1347398). Note: nearly all actives have a fitted effect of over 50% in size. As to conditions: Potency: AChE activity; outcome: AChE activity. The method in brief: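 Fluorimetric cell-based assay: intact SH-SY5Y cells, 30 min compound preincubation at 37 C, acetylthiocholine substrate with thiol probe Thiolite Green, 40 min RT development, fluorescence 490/520 nm.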

The target is the same in experiment [4]. Put plainly: Acetylcholinesterase (AChE) small molecule antagonists: enzyme-based qHTS assay with human liver microsomes (AID 1347399). Note: nearly all actives have a fitted effect of over 60% in size. As to conditions: Potency: qHTS inhibition; outcome: qHTS inhibition. The method in brief:
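Recombinant human AChE (50 mU/mL in the enzyme mix) and human liver microsomes (0.25 mg/mL final) were preincubated with compound and NADPH (0.25 mg/mL final) for 30 min at 37 C. Acetylthiocholine/DTNB was then added; thiocholine was read colorimetrically after 10 min at room temperature.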

Structures are written as SMILES. Inconclusive results are not listed. The source holds several records for some structures; these can differ, active in one and inactive in another. Active and inactive are the calls of the source. Calls come from the whole dose curve.
% is set by controls: 0 for no effect and ±100 for the full control effect.

In the case of `CC(=O)OCCC(C)C`, the Potency entry in experiment [1], in experiment [2], in experiment [3] and in experiment [4] was “inactive” throughout.
Regarding `O=C1c2cccc(O)c2C(=O)c2c(O)cc(CO)cc21`, the Potency result in experiment [1], in experiment [2], in experiment [3] and in experiment [4] was “inactive” throughout.
`O=C(Nc1cccc(C(F)(F)F)c1)c1cc(Br)cc(Br)c1O`: the Potency entry in experiment [1], in experiment [2] and in experiment [4] was “inactive” each time.
Consider `C=C[C@H]1CN2CC[C@H]1C[C@@H]2[C@@H](O)c1ccnc2ccc(OC)cc12`, for which the Potency result in experiment [1], in experiment [2] and in experiment [4] was “inactive” in each case.
Take `O=C(CCc1ccc(O)cc1)c1c(O)cc(O)cc1O`: the Potency result in experiment [1] and in experiment [4] was “inactive” in each case. Moreover, the Potency in experiment [2] is 57.7 µM (active).
Take `CC(CO)(CO)C(=O)O`: the Potency entry in experiment [1], in experiment [2] and in experiment [4] was “inactive” throughout.
In the case of `O=C1NCC2(CCN(CCc3ccccc3)CC2)O1`, the Potency result in experiment [1], in experiment [3] and in experiment [4] was “inactive” each time.
Regarding `Cc1nnc(NS(=O)(=O)c2ccc(N)cc2)s1`, the Potency result in experiment [1], in experiment [2] and in experiment [4] was “inactive” in each case.
`CC(C)[N+](C)(CCOC(=O)C1c2ccccc2Oc2ccccc21)C(C)C`: the Potency result in experiment [1], in experiment [2] and in experiment [4] was “inactive” throughout.
As to `Cc1ccc(NC(=O)N(C)C)cc1NC(=O)N(C)C`, the Potency entry in experiment [1], in experiment [2] and in experiment [4] was “inactive” each time.
`CCCCN(C)C`: the Potency entry in experiment [1], in experiment [3] and in experiment [4] was “inactive” throughout.
As to `CC(=O)O[C@@H]1C(=O)O[C@@H]2[C@H]1OC(=O)[C@@H]2OC(C)=O`, the Potency result in experiment [1], in experiment [2] and in experiment [4] was “inactive” throughout.
In the case of `CCc1ccc(C)cc1`, the Potency result in experiment [1], in experiment [2] and in experiment [4] was “inactive” throughout.
As for `CCC/C=C/C=O`, the Potency entry in experiment [1], in experiment [2] and in experiment [4] was “inactive” throughout.
As for `CCCCCCCCCO`, the Potency result in experiment [1] and in experiment [3] was “inactive” in each case.
Turning to `Cc1ccc(OC(=O)CC(C)C)cc1`, the Potency result in experiment [1], in experiment [2] and in experiment [4] was “inactive” in each case.
On to `C=CC(=O)NC(C)(C)CS(=O)(=O)O`, for which the Potency result in experiment [1], in experiment [2] and in experiment [4] was “inactive” in each case.
Take `CCC(=O)c1cccc(Cl)c1`: the Potency entry in experiment [1] and in experiment [3] was “inactive” throughout.
Regarding `Nc1cccc(S(=O)(=O)c2cccc(N)c2)c1`, the Potency entry in experiment [1], in experiment [2] and in experiment [4] was “inactive” each time.
On to `NC(N)=NS(=O)(=O)c1ccc(N)cc1`, for which the Potency entry in experiment [1], in experiment [2] and in experiment [4] was “inactive” in each case.
For `CC1(C)NC(=O)NC1=O`, the Potency result in experiment [1], in experiment [3] and in experiment [4] was “inactive” in each case.
Turning to `C=C/C(C)=C/C/C=C(\C)CCC=C(C)C`, the Potency result in experiment [1], in experiment [2] and in experiment [4] was “inactive” in each case.
With `CCO[Si](CCCS)(OCC)OCC`, the Potency result in experiment [1], in experiment [2] and in experiment [4] was “inactive” throughout.
On to `CCN(CC)C(=O)c1ccc(O)c(OC)c1`, for which the Potency result in experiment [1], in experiment [2] and in experiment [4] was “inactive” in each case.
Turning to `Nc1nc(N)nc(-c2ccccc2)n1`, the Potency entry in experiment [1], in experiment [3] and in experiment [4] was “inactive” each time.
Regarding `c1cnc(N2CCN(Cc3ccc4c(c3)OCO4)CC2)nc1`, the Potency entry in experiment [1], in experiment [2] and in experiment [4] was “inactive” throughout.
As to `C1=Cc2ccccc2C1`, the Potency result in experiment [1], in experiment [3] and in experiment [4] was “inactive” each time.
With `CN(C)c1ccc(C(=N)c2ccc(N(C)C)cc2)cc1`, the Potency in experiment [1] was 7.01 µM (active) and inactive. The Potency entry in experiment [2] and in experiment [4] was “inactive” in each case.
Regarding `C=C[C@@H](C)CCC=C(C)C`, the Potency result in experiment [1], in experiment [2] and in experiment [4] was “inactive” in each case.
Turning to `CCCCOC(=O)CC#N`, the Potency entry in experiment [1], in experiment [2] and in experiment [4] was “inactive” in each case.
For `O=C(O)CNC(=O)c1ccc(CO)o1`, the Potency entry in experiment [1], in experiment [2] and in experiment [4] was “inactive” throughout.
For `CCc1ccc2c(c1)C(=O)c1ccccc1C2=O`, the Potency entry in experiment [1], in experiment [3] and in experiment [4] was “inactive” in each case.
Regarding `CC(=O)O[C@]1(C(C)=O)CC[C@H]2[C@@H]3C[C@H](C)C4=CC(=O)CC[C@]4(C)[C@H]3CC[C@@]21C`, the Potency result in experiment [1], in experiment [2] and in experiment [4] was “inactive” throughout.
Turning to `C=COCC(C)C`, the Potency result in experiment [1], in experiment [3] and in experiment [4] was “inactive” each time.
As to `CC(C)COC(=O)CCCCC(=O)OCC(C)C`, the Potency result in experiment [1], in experiment [2] and in experiment [4] was “inactive” each time.
With `COc1ccc(NC(=O)CC(C)=O)cc1`, the Potency entry in experiment [1], in experiment [2] and in experiment [4] was “inactive” throughout.
Regarding `CC(C)(C)c1ccc(O)c(O)c1`, the Potency result in experiment [1], in experiment [2] and in experiment [4] was “inactive” throughout.
For `COC(=O)c1ccccc1C`, the Potency entry in experiment [1], in experiment [2] and in experiment [4] was “inactive” in each case.
On to `CNCCC(Oc1ccccc1OC)c1ccccc1` (centres undefined), for which the Potency entry in experiment [1], in experiment [2] and in experiment [4] was “inactive” in each case.
In the case of `CCCCNc1ccc(NCCCC)c2c1C(=O)c1ccccc1C2=O`, the activity, negative = inhibition in experiment [1] is -1.89% [at 23.6 µM] (inactive). For the same compound, the activity change, negative = inhibition in experiment [2] is -0.954% [at 23.6 µM] (inactive); in experiment [4] it was -2.27% [at 23.6 µM] (inactive).
As to `C=C(C)C(=O)OCCOC(=O)CC(C)=O`, the Potency result in experiment [1], in experiment [2] and in experiment [4] was “inactive” each time.
For `CCCOC(=O)c1ccc(C(=O)OCCC)nc1`, the Potency result in experiment [1], in experiment [2] and in experiment [4] was “inactive” each time.
`COc1ccc(C(C)=O)cc1`: the Potency entry in experiment [1], in experiment [3] and in experiment [4] was “inactive” throughout.
For `O=C(O)c1snc(Cl)c1Cl`, the Potency entry in experiment [1], in experiment [3] and in experiment [4] was “inactive” each time.
As for `CCCCCCCCN(C)C`, the Potency entry in experiment [1], in experiment [3] and in experiment [4] was “inactive” in each case.
With `COc1c(Cl)c(Cl)c(Cl)c(Cl)c1Cl`, the Potency entry in experiment [1], in experiment [3] and in experiment [4] was “inactive” each time.
As to `CS(=O)(=O)CCNCc1ccc(-c2ccc3ncnc(Nc4ccc(OCc5cccc(F)c5)c(Cl)c4)c3c2)o1`, the Potency entry in experiment [2], in experiment [3] and in experiment [4] was “inactive” each time.
Turning to `COc1cc(/C=C/C(N)=O)cc(OC)c1OC`, the Potency result in experiment [1], in experiment [3] and in experiment [4] was “inactive” in each case.
On to `C[Si]1(C)O[Si](C)(C)O[Si](C)(C)O[Si](C)(C)O1`, for which the Potency entry in experiment [2], in experiment [3] and in experiment [4] was “inactive” throughout.
In the case of `CC(=O)O[C@H](CC(=O)[O-])C[N+](C)(C)C`, the Potency entry in experiment [1], in experiment [3] and in experiment [4] was “inactive” each time.
Regarding `O=C1OC2(c3ccccc31)c1cc(Br)c(O)c(Br)c1Oc1c2cc(Br)c(O)c1Br`, the Potency entry in experiment [1], in experiment [3] and in experiment [4] was “inactive” in each case.
Regarding `OCC(O)CS` (centres undefined), the Potency result in experiment [1], in experiment [3] and in experiment [4] was “inactive” throughout.
As to `CC(NN)c1ccccc1` (centres undefined), the activity, negative = inhibition in experiment [1] was 1.5% [at 23.6 µM] (inactive). For the same compound, the activity change, negative = inhibition is 0.294% [at 23.8 µM] (inactive) in experiment [3] and 1.27% [at 23.6 µM] (inactive) in experiment [4].
Regarding `Oc1cn2c(n1)Nc1ccc(Cl)c(Cl)c1C2`, the activity change, negative = inhibition in experiment [2] is 0.842% [at 23.6 µM] (inactive); in experiment [3], -3.43% [at 23.8 µM] (inactive).
For `CC1=NN(c2ccc(S(=O)(=O)O)cc2)C(=O)C1`, the Potency entry in experiment [1], in experiment [3] and in experiment [4] was “inactive” each time.
Take `O=C(O)c1ccc[n+]([O-])c1`: the Potency entry in experiment [1], in experiment [3] and in experiment [4] was “inactive” in each case.
Take `N[C@@H](CCC(=O)Nc1ccc([N+](=O)[O-])cc1)C(=O)O`: the Potency entry in experiment [1], in experiment [3] and in experiment [4] was “inactive” throughout.
On to `CCOC(=O)C1=C(C)NC(C)=C(C(=O)OC)C1c1cccc(Cl)c1Cl` (centres undefined), for which the Potency result in experiment [2], in experiment [3] and in experiment [4] was “inactive” each time.
`NC(CSCC(=O)O)C(=O)O` (centres undefined): the Potency result in experiment [1], in experiment [3] and in experiment [4] was “inactive” in each case.
Take `CC(=O)Nc1ccc(CC(=O)O)cc1`: the Potency result in experiment [1], in experiment [3] and in experiment [4] was “inactive” throughout.
